This note sets out measurements from PubChem BioAssay (NCI).

Each structure is given as a SMILES string. Where “and” joins values, the source holds several entries; their conditions need not be identical. Identical values can stand only once. This is part of a sample that, as a whole, favours compounds with a hit. Of some 83,000 tested, about 20% had one in any assay.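 For each line, cells grew in 96-well plates with the test compound present at a single concentration for 48 hours.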 A number with no mark means an inactive call. Calls of active or inactive are those of the source.

The test system of the first test is A549/ATCC NSCLC. Briefly: NCI-60 one-dose screen, 48 h (100 = growth as untreated, 0 = no growth, -100 = all killed). Particulars: 10 µM. On the procedure:
Growth inhibition of the A549/ATCC human Non-Small Cell Lung tumor cell line is measured as a screen for anti-cancer activity. Cells are grown in 96 well plates and exposed to the test compound for 48 hours. Compounds are tested at a single concentration, which is 10^-5 M for most compounds. The reported endpoint is percent growth (GI% or GIPRCNT), where numbers from 0 - 100% represent growth inhibition, and numbers from -100% - 0 represent cell death. For example, a value of 40 represents 60% growth inhibition. A value of 0 means no net growth occurred over the course of the experiment. A value of -40 indicates 40% of cells at the beginning of the experiment died by the end of the experiment. A value of -100 means all cells are dead at the end of the experiment.
NCI-60 Human Tumor Cell Lines Screen was performed using the standard one-dose NCI protocol, which is described in more detail at https://dtp.cancer.gov/discovery_development/nci-60/default.htm.
Compounds with GIPRCNT values below 10 were considered active. Activity score was based on GIPRCNT using the following formula: […]
Score is 0 for GIPRCNT values of 100 or above, 50 for GIPRCNT values of 0, and 100 for GIPRCNT values of -100.
Regarding `CC(=O)/C=C/c1ccc(N(CCO)Cc2ccc(C(C)(C)C)cc2)cc1`, the growth is 66.3%.
Consider `CCN(Cc1ccccc1)c1ccc(/C=C2\COc3ccccc3C2=O)cc1`, for which the growth was 99.4%.

Staying with this test, now noted: 10 µM unless noted.
For the compound `CCOC(=O)C1=C(C)NC(=O)NC1c1c(Cl)n(-c2ccccc2)c2ccccc12` (stereo not given), the growth is 88.2%.
Take `Cc1ccc2c(c1)C(C)Cc1c(ncnc1-n1cnc3cc(C)ccc31)N2C` (stereo not given): the growth was 8.39% (active).
Turning to `O=C(/C=C/c1ccc(F)cc1)Nc1ncc(Cc2ccc(F)cc2)s1`, the growth was 38.1%.
Consider `COc1cc2c(cc1OCCCOC1=C=C=C(c3ccc4c(c3)c3cc(-c5ccc(OCCCOc6cc7c(cc6OC)C(=O)N6CCC[C@H]6C=N7)cc5)ccc3n4S(=O)(=O)c3ccc(C)cc3)C=C1)N=C[C@@H]1CCCN1C2=O`, for which the growth is 56.4%.
Regarding `CCCCCCCCCCCCCCCCCCn1cc(COc2ccc(C=O)cc2)nn1`, the growth is 91.2%.
In the case of `ON=C1CCCCCCCC1`, the growth was 103% and 110%.
The same measure, in the same setting: next, `N=c1ccccn1CCO`: 99.3%; `COc1ccc(C/C(C)=C(/c2ccc(OCCN3CCCC3)cc2)c2ccc(OC(=O)NCc3ccccc3)cc2)cc1`: 72.3%.
For `O=C(/C=C/c1ccc(Cl)s1)c1ccc(Cl)s1`, the growth was 96.8%.
As for `CCn1cc(C(=O)NN=C2CCCC2)c(=O)c2ccc(C)nc21`, the growth is 90.3%.
For the compound `Cc1[nH]c(C(=O)Nc2nc3ccc(NC(=O)CCN)cc3s2)c(Cl)c1Cl`, the growth is 95.8%.
With `COc1cc(OC)cc(-c2ccc(-c3ccc(C(=N)N)cn3)s2)c1`, the growth is 63.2%.
Consider `CCCCCCCCN(CCCCCCCC)CC(O)c1cc(Cl)ccc1OC` (stereo not given), for which the growth is 83.9%.
With `CCCCC#Cc1c(/C=C(\CCCC)SCC)n(C)c(=O)[nH]c1=O`, the growth is 83.1%.
`CN1C(=O)/C(=C/c2ccc(C(=O)Nc3ncc(Cc4ccccc4Cl)s3)cc2)SC1=S`: the growth is 72.2%.
Regarding `O=C(Oc1ccc(CO[N+](=O)[O-])cc1)c1ccccc1`, the growth is -9.66% (active).
The same measure, in the same setting: next, `O=C(NNc1ccccc1)c1ccccc1`: 72.5% and 64.1%; `CC1(C)C(N)=Nc2cc(OCCCCN3Cc4ccccc4C3)c(OCC3CC3)cc21`: 79.5%.
For the compound `O=C(Cn1cc(CN2CCN(c3ccnc4cc(Cl)ccc34)CC2)nn1)Nc1cccc([N+](=O)[O-])c1`, the growth was 84.8%.
Consider `COC(=O)/C=C1/SC(N2N=C(c3cccs3)CC2c2ccc(F)cc2)=NC1=O` (stereo not given), for which the growth was 90.7%.
On to `O=C1Nc2ccccc2/C1=C/c1cccn1CCCCCn1c2ccccc2c(=O)c2ccccc21`, for which the growth is 81.4%.
Same read-out and setting: as for `Nc1ccc(-c2ccc(N)c(Br)c2)cc1Br`, the figure is 42.2%.
Turning to `CC(C)=CCc1cc(O)c(O)c2oc3cc(O)cc(O)c3c(=O)c12`, the growth is 43.3%.
Turning to `COc1ccc(C(c2cc(OC)c(OC)c(OC)c2)n2ccnc2)cc1O` (stereo not given), the growth was 12.8%.
Take `CC1=C2[C@@H](CC1)[C@]1(C)O[C@@](C(C)C)(C[C@H]1OC(=O)CO)[C@H]2OC(=O)C1CC1c1ccccc1` (stereo not given in full): the growth was 73.9%.
In the case of `COc1cc(/C=C2\CCC/C(=C\c3cc(CN4CCCC4)c(O)c(OC)c3)C2=O)cc(CN2CCCC2)c1O`, the growth was 43.7%.
Consider `Nc1nc(N)c2c(n1)NC(c1ccc(Cl)cc1)CC(c1cccc(Nc3ccncc3)c1)=N2` (stereo not given), for which the growth is 30.6%.
On to `COc1ccc(/C=N/NC(=O)CN2CCN(c3cc4c(cc3F)c(=O)c(C(=O)O)cn4C3CC3)CC2)cc1O`, for which the growth is 99.5%.
`COc1ccc(/C=C2/C(=O)N=C3N2NC(c2ccccc2)=CN3c2ccccc2)cc1`: the growth was 104%.
Still for that read-out and setting: as for `O=C1CCc2c(sc3[nH]c(=S)n(Cc4ccc(Cl)cc4)c(=O)c23)C1`, the figure is 5.35% (active).
As for `COc1nc(=O)n(C2C=CC(=O)O2)cc1F` (stereo not given), the growth was 123%.
On to `CCCCCCCCCCCCCCCC(=O)O[C@@H]1[C@@H](O)[C@@H](O)C([C@H](NC(=O)[C@@H]2C[C@@H](CCC)CN2C)[C@H](C)Cl)O[C@@H]1SC` (stereo not given in full), for which the growth was 102%.
Take `CCNC(=O)Nc1ncccc1OCc1ccc(F)cc1`: the growth is 99%.
`COc1ccc2c(c1)c(C(=O)c1nc(-c3cn(C)c4ccccc34)no1)cn2C`: the growth was 90.7%.
For `C=CCNC(=O)Cc1c(-c2ccc(OC)cc2)oc2c(OC)c3c(c(OC)c12)OCO3`, the growth was 95.2%.
The same measure, in the same setting: next, `CC(C)(C)CC(N)=O`: 97.6%.

Still in this test, the particulars now being: 100 µM.
As for `CC(=O)/C=C/c1ccc(N(CCO)Cc2ccc(C(C)(C)C)cc2)cc1`, the growth was -99.3% (active).
Consider `CCN(Cc1ccccc1)c1ccc(/C=C2\COc3ccccc3C2=O)cc1`, for which the growth is 47%.
